The text below walks through data of publication PMC5349851, “Combinatorial bZIP dimers display complex DNA-binding specificity landscapes”.

Holding throughout (assay): SELEX-seq (CSI, HT-SELEX, round 3); SELEX-seq: 1x PBS (10 mM phosphate, 137 mM NaCl, 2.7 mM KCl) pH 7.6, 2.5 mM DTT, 50 ng/ul poly dI-dC, 0.1% BSA, 50 nM biotinylated bZIP (1:3 with partner for heterodimers), 100 nM library, room temperature, 1 h, 3 rounds; high values mean tight binding
Settings in all cases: protein: recombinant;recombinant; copies: 1;1; dsDNA, one strand shown

The target of assay [1] is BATF2;ATF4 (Homo sapiens;Homo sapiens, UniProt Q8N1L9;P18848 8-85;269-346, |).
For assay [2], the target named is T1, BATF3;NFIL3 (Homo sapiens;Homo sapiens, UniProt Q9NR55;Q16649 26-99;64-134, |).
T1 sequence 1: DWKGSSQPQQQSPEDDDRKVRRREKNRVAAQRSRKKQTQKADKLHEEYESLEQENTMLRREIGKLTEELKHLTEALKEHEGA
T1 sequence 2: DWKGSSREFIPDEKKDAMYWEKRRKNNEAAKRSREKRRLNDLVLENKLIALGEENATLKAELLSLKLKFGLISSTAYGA

Assay [3] deals with T2, CEBPE;CEBPE (Homo sapiens;Homo sapiens, UniProt Q15744;Q15744 195-267;195-267, |).
T2 sequence 1: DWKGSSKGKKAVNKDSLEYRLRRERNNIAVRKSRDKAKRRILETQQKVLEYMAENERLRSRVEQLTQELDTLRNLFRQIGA
T2 sequence 2: T2 sequence 1

Assay [4] deals with T3, JUNB;CEBPE (Homo sapiens;Homo sapiens, UniProt P17275;Q15744 259-332;195-267, |).
T3 sequence 1: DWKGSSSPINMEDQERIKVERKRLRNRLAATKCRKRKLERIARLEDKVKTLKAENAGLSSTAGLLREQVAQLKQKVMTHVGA
T3 sequence 2: T2 sequence 1

Assay [5] concerns the target T4, JUNB;BATF (Homo sapiens;Homo sapiens, UniProt P17275;Q16520 259-332;17-90, |).
T4 sequence 1: T3 sequence 1
T4 sequence 2: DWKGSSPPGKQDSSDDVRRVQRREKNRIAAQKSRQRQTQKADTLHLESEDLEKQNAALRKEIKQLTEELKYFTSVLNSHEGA

In assay [6] the target is T5, JUNB;FOSL1 (Homo sapiens;Homo sapiens, UniProt P17275;P15407 259-332;96-169, |).
T5 sequence 1: T3 sequence 1
T5 sequence 2: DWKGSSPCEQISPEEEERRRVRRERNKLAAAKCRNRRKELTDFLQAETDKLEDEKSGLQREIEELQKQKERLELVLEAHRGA

In assay [7] the target is JUNB;FOS (Homo sapiens;Homo sapiens, UniProt P17275;P01100 259-332;128-201, |).
For assay [8], the target named is T6, JUNB;NFE2 (Homo sapiens;Homo sapiens, UniProt P17275;Q16621 259-332;221-337, |).
T6 sequence 1: T3 sequence 1
T6 sequence 2: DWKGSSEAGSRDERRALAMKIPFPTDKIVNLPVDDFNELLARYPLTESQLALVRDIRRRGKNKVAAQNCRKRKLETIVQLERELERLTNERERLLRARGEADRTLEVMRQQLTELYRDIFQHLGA

The target of assay [9] is JUNB;NFE2L1 (Homo sapiens;Homo sapiens, UniProt P17275;Q14494 259-332;609-725, |).
Assay [10] concerns the target T7, JUNB;HLF (Homo sapiens;Homo sapiens, UniProt P17275;Q16534 259-332;216-293, |).
T7 sequence 1: T3 sequence 1
T7 sequence 2: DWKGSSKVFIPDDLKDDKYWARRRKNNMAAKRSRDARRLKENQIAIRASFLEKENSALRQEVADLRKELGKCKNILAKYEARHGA

Assay [11] has as its target T8, JUNB;BATF2 (Homo sapiens;Homo sapiens, UniProt P17275;Q8N1L9 259-332;8-85, |).
T8 sequence 1: T3 sequence 1
T8 sequence 2: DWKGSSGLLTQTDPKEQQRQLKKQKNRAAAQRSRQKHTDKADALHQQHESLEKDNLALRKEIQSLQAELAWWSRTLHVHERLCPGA

Assay [12] concerns the target T9, JUNB;CREBZF (Homo sapiens;Homo sapiens, UniProt P17275;Q9NS37 259-332;195-272, |).
T9 sequence 1: T3 sequence 1
T9 sequence 2: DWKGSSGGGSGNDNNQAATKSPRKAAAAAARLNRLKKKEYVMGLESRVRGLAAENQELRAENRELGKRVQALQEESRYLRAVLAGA

Assay [13] deals with T10, BATF;HLF (Homo sapiens;Homo sapiens, UniProt Q16520;Q16534 17-90;216-293, |).
T10 sequence 1: T4 sequence 2
T10 sequence 2: T7 sequence 2

Assay [14] addresses T11, BATF;NFIL3 (Homo sapiens;Homo sapiens, UniProt Q16520;Q16649 17-90;64-134, |).
T11 sequence 1: T4 sequence 2
T11 sequence 2: T1 sequence 2

Assay [15] deals with T12, FOSL1;CEBPE (Homo sapiens;Homo sapiens, UniProt P15407;Q15744 96-169;195-267, |).
T12 sequence 1: T5 sequence 2
T12 sequence 2: T2 sequence 1

Assay [16] concerns the target T13, FOSL1;FOSL1 (Homo sapiens;Homo sapiens, UniProt P15407;P15407 96-169;96-169, |).
T13 sequence 1: T5 sequence 2
T13 sequence 2: T5 sequence 2

Assay [17] deals with T14, FOSL1;NFE2 (Homo sapiens;Homo sapiens, UniProt P15407;Q16621 96-169;221-337, |).
T14 sequence 1: T5 sequence 2
T14 sequence 2: T6 sequence 2

Assay [18] addresses FOS;BATF (Homo sapiens;Homo sapiens, UniProt P01100;Q16520 128-201;17-90, |).
For assay [19], the target named is FOS;FOSL1 (Homo sapiens;Homo sapiens, UniProt P01100;P15407 128-201;96-169, |).
For assay [20], the target named is FOS;NFE2 (Homo sapiens;Homo sapiens, UniProt P01100;Q16621 128-201;221-337, |).

Turning to ATGACGTCAT, the binding signal is 0.216 relative CSI intensity (max = 1) in assay [1]; 0.218 relative CSI intensity (max = 1) in assay [2]; 0.0521 relative CSI intensity (max = 1) in assay [3]; 0.104 relative CSI intensity (max = 1) in assay [4]; 0.784 relative CSI intensity (max = 1) in assay [5]; 0.3 relative CSI intensity (max = 1) in assay [6]. Besides, the binding signal in [7] was 0.188 relative CSI intensity (max = 1); in [8], 1 relative CSI intensity (max = 1); in assay [9] it was 1 relative CSI intensity (max = 1); in assay [10], 1 relative CSI intensity (max = 1); in [11], 1 relative CSI intensity (max = 1); in assay [12], 1 relative CSI intensity (max = 1). Moreover, the binding signal in assay [13] is 0.814 relative CSI intensity (max = 1); in [14], 1 relative CSI intensity (max = 1); in assay [15], 0.0518 relative CSI intensity (max = 1); in [16], 1 relative CSI intensity (max = 1); in [17], 0.466 relative CSI intensity (max = 1); in [18], 1 relative CSI intensity (max = 1). Further, the results for the binding signal in assay [19] and in assay [20] were 0.96 relative CSI intensity (max = 1) and 0.106 relative CSI intensity (max = 1), respectively.
For the sequence CCTGACGTCA, the binding signal in [1] is 0.0186 relative CSI intensity (max = 1); in [2], 0.00724 relative CSI intensity (max = 1); in [3], 0.00701 relative CSI intensity (max = 1); in [4], 0.00962 relative CSI intensity (max = 1); in [5], 0.0101 relative CSI intensity (max = 1); in assay [6] it was 0.00464 relative CSI intensity (max = 1). Further, the binding signal is 0.00331 relative CSI intensity (max = 1) in assay [7]; 0.0277 relative CSI intensity (max = 1) in assay [8]; 0.0112 relative CSI intensity (max = 1) in assay [9]; 0.00417 relative CSI intensity (max = 1) in assay [10]; 0.0149 relative CSI intensity (max = 1) in assay [11]; 0.0974 relative CSI intensity (max = 1) in [13]. The binding signal was 0.00153 relative CSI intensity (max = 1) in [15]; 0.0039 relative CSI intensity (max = 1) in [16]; 0.0335 relative CSI intensity (max = 1) in [17]; 0.0057 relative CSI intensity (max = 1) in [18]; 0.00384 relative CSI intensity (max = 1) in assay [20].
As to ATGACGTAAT, the binding signal in assay [1] is 0.119 relative CSI intensity (max = 1); in assay [2], 0.178 relative CSI intensity (max = 1); in assay [3], 0.0888 relative CSI intensity (max = 1); in assay [4], 0.0862 relative CSI intensity (max = 1); in assay [5], 0.0325 relative CSI intensity (max = 1); in assay [6] it was 0.017 relative CSI intensity (max = 1). The binding signal was 0.00946 relative CSI intensity (max = 1) in assay [7]; 0.12 relative CSI intensity (max = 1) in assay [8]; 0.116 relative CSI intensity (max = 1) in [9]; 0.537 relative CSI intensity (max = 1) in assay [10]; 0.0936 relative CSI intensity (max = 1) in assay [11]; 0.0382 relative CSI intensity (max = 1) in assay [12]. Besides, the binding signal is 0.71 relative CSI intensity (max = 1) in assay [13]; 0.786 relative CSI intensity (max = 1) in [14]; 0.00904 relative CSI intensity (max = 1) in assay [15]; 0.0331 relative CSI intensity (max = 1) in assay [16]; 0.129 relative CSI intensity (max = 1) in assay [17]; 0.0179 relative CSI intensity (max = 1) in assay [18]. Moreover, the values for the binding signal in assay [19] and in assay [20] were 0.0348 relative CSI intensity (max = 1) and 0.0286 relative CSI intensity (max = 1), respectively.
In the case of ATGACGCAAT, the binding signal in assay [1] is 0.0339 relative CSI intensity (max = 1); in assay [2] it was 0.0474 relative CSI intensity (max = 1); in [3] it was 0.259 relative CSI intensity (max = 1); in [4] it was 0.333 relative CSI intensity (max = 1); in assay [5] it was 0.00832 relative CSI intensity (max = 1); in assay [6], 0.00312 relative CSI intensity (max = 1). In addition, the binding signal is 0.00347 relative CSI intensity (max = 1) in [7]; 0.344 relative CSI intensity (max = 1) in [8]; 0.169 relative CSI intensity (max = 1) in assay [9]; 0.176 relative CSI intensity (max = 1) in assay [10]; 0.00872 relative CSI intensity (max = 1) in assay [11]; 0.0122 relative CSI intensity (max = 1) in assay [12]. Also, the binding signal in [13] is 0.105 relative CSI intensity (max = 1); in assay [14] it was 0.155 relative CSI intensity (max = 1); in assay [15], 0.0294 relative CSI intensity (max = 1); in assay [16] it was 0.0097 relative CSI intensity (max = 1); in [17], 0.18 relative CSI intensity (max = 1); in [18], 0.00539 relative CSI intensity (max = 1). Also, the binding signal in assay [19] was 0.0408 relative CSI intensity (max = 1); in assay [20], 0.0862 relative CSI intensity (max = 1).
In the case of ATGACGGAAT, the binding signal in assay [2] is 0.0076 relative CSI intensity (max = 1); in assay [3], 0.00629 relative CSI intensity (max = 1); in assay [4], 0.00513 relative CSI intensity (max = 1); in assay [5] it was 0.002 relative CSI intensity (max = 1); in assay [8] it was 0.0241 relative CSI intensity (max = 1); in [9], 0.0118 relative CSI intensity (max = 1). The binding signal in assay [10] was 0.00331 relative CSI intensity (max = 1); in [12], 0.00176 relative CSI intensity (max = 1); in assay [17] it was 0.0575 relative CSI intensity (max = 1); in [19], 0.0281 relative CSI intensity (max = 1); in [20], 0.00162 relative CSI intensity (max = 1).
Consider ATGATGCAAT, for which the binding signal was 0.0322 relative CSI intensity (max = 1) in assay [1]; 0.0307 relative CSI intensity (max = 1) in [2]; 0.139 relative CSI intensity (max = 1) in assay [3]; 0.314 relative CSI intensity (max = 1) in [4]; 0.116 relative CSI intensity (max = 1) in [8]; 0.0453 relative CSI intensity (max = 1) in assay [9]. Moreover, the binding signal in [11] is 0.00121 relative CSI intensity (max = 1); in assay [12], 0.00786 relative CSI intensity (max = 1); in assay [13], 0.179 relative CSI intensity (max = 1); in assay [14], 0.0609 relative CSI intensity (max = 1); in assay [15], 0.0136 relative CSI intensity (max = 1); in assay [16] it was 0.00963 relative CSI intensity (max = 1). For the same sequence, the binding signal in assay [17] is 0.12 relative CSI intensity (max = 1); in assay [20] it was 0.0393 relative CSI intensity (max = 1).
